Experimental data: PubChem BioAssay AID652042 (Broad Institute, 2013)
Screen size: about 1,100 compounds; about 350 (32%) were called active. These entries were drawn from the full list. Results with a measured potency or affinity are listed apart. Values without a mark were called inactive. No rule for the calls is given here.

Test: viability loss in CEM21 cells – cell-based, CellTiter-Glo luminescence, cherry-picked, cytotoxicity control for viral fusion inhibitor project, dose response (AID 652042)
Conditions: CellTiter-Glo ATP luminescence, 24 h; series mostly up to 35 µM; activity change, negative = cytotoxicity: at the top concentration

SMILES | activity change, negative = cytotoxicity
O=c1c2ccccc2nnn1CSc1nnc(COc2ccc(Cl)cc2)n1Cc1ccco1 | 5.32% [at 8 µM]
CC(NC(=O)c1ccccc1NC(=O)CN1CCc2ccccc2C1)c1ccccc1 (stereo unspecified) | -3.62%
O=C(O)C[C@@H]1C=C[C@@H](NC(=O)Nc2ccccc2)[C@H](CO)O1 | -0.862%
C[C@@H]1CN([C@@H](C)CO)C(=O)c2cccc(NS(=O)(=O)c3cccs3)c2O[C@@H]1CN(C)Cc1ccc(C(F)(F)F)cc1 | -11.3%
O=C(O)C[C@@H]1C=C[C@H](NC(=O)Nc2ccccc2)[C@H](CO)O1 | 2.19%
C[C@H]1Cn2cnc(C(=O)N3CCN(c4ccccc4)CC3)c2C(=O)N1 | -11.6%
O=C(Nc1nc(COc2ccccc2)cs1)C12CC3CC(CC(C3)C1)C2 | -22.3%
C=C1CCN([C@@H](Cc2ccccc2)C(=O)Nc2ccc(OC)cc2)S(=O)(=O)c2ccccc21 | -1.34%
COc1ccccc1NC(=O)N[C@@H]1CC[C@H](CC(=O)N[C@H](C)c2ccccc2)O[C@@H]1CO | -2.4%
CN1CCN(c2ccccc2NC(=O)C(Cc2ccccc2)n2cccc2)CC1 (stereo unspecified) | -19.5%
CC(=O)c1ccc(S(=O)(=O)N2CCN(c3nc4c(C)c(C)ccc4cc3C#N)CC2)cc1 | -12.4%
OCC[C@@H]1C[C@@H](O)[C@H](O)[C@]2(OCc3ccccc32)O1 | -4.61%
COc1ccc(NC(=O)Nc2ccc3c(c2)C(=O)N([C@H](C)CO)C[C@H](C)[C@H](CN(C)Cc2ccncc2)OCCCC[C@H](C)O3)cc1 | -6.02%
COc1ccccc1S(=O)(=O)Nc1ccc2c(c1)C(=O)N(C)C[C@@H](OC)[C@@H](C)CN[C@@H](C)CO2 | 0.329%
Cc1ccc2c(c1)[C@H]1[C@H](CO2)[C@H](c2ccccc2)[C@]2(C)C(=O)N(CC3CCCO3)CC(=O)N12 (stereo partly specified) | -0.675%
CCOC(=O)C(C)Oc1cccc2c(=O)n(CC(=O)NCCc3ccc(OC)c(OC)c3)ccc12 (stereo unspecified) | 1.62%
COc1ccc(Cl)cc1NC(=O)CN(C)C(=O)CCCc1c[nH]c2ccccc12 | -10.5%
CC(C)CN(C(=O)C(c1ccccc1)c1ccccc1)c1c(N)n(CC(C)C)c(=O)[nH]c1=O | 1.59%
O=C(Nc1ccc(Cl)cc1)C1CCCN(C2=NS(=O)(=O)c3ccccc32)C1 (stereo unspecified) | 5.19% [at 16 µM]
CCS(=O)(=O)Nc1ccc2c(c1)C(=O)N(C)C[C@H](OC)[C@@H](C)CN(C(=O)C1CCC1)[C@H](C)CO2 | 2.63%
CCc1ccc(-c2cn3nc(C)c(C)nc3n2)cc1 | -19.4%

SMILES | activity change, negative = cytotoxicity
COC(=O)[C@@]1(C)[C@H]2C(=O)N(Cc3ccccc3)C(=O)[C@H]2[C@H]2CN=C(SCC3CC3)N21 | -4.08%
COc1ccc(NC(=O)Nc2ccc3c(c2)C(=O)N([C@H](C)CO)C[C@H](C)[C@H](CN(C)S(=O)(=O)c2ccc(OC)cc2)O3)cc1 | -8.2%
C[C@@H]1CN([C@@H](C)CO)S(=O)(=O)c2ccc(-c3cccc(F)c3)cc2O[C@@H]1CN(C)S(=O)(=O)c1ccc(F)cc1 | -23.9%
COc1ccc(S(=O)(=O)Nc2ccc3c(c2)CC(=O)N([C@@H](C)CO)C[C@H](C)[C@H](CN(C)S(=O)(=O)c2ccc(F)cc2)O3)cc1 | -3.18%
COc1ccc(C(=O)C(C)N(C(=O)c2ccc(Cl)cc2Cl)N2C(=O)C3C4C=CC(C4)C3C2=O)cc1 (stereo unspecified) | -14%
COc1ccc(Cn2nnnc2C(c2cc3cc(C)cc(C)c3[nH]c2=O)N2CCOCC2)cc1 (stereo unspecified) | 1.27%
O=C(N(c1ccccn1)c1ccccn1)C12CC3CC(CC(Cl)(C3)C1)C2 | -0.057%
COC(=O)[C@@]1(Cc2ccc(F)cc2)[C@H]2c3cc(C(=O)N(C)C)n(CCO)c3C[C@H]2CN1C(=O)c1ccccc1 | 4.85%
O=C(CCCOc1ccc(Cl)cc1Cl)Nc1cc(S(=O)(=O)N2CCOCC2)ccc1N1CCOCC1 | -10.9%
Cc1cc(Cl)ccc1OCCCC(=O)Nc1cc(S(=O)(=O)N2CCOCC2)ccc1N1CCOCC1 | -2.78%
O=C(COC(=O)c1cc(S(=O)(=O)N2CCOCC2)ccc1O)NCc1ccc2c(c1)OCO2 | 7.4%
COC(=O)C1CCN(C(=O)COC(=O)c2cc(S(=O)(=O)N3CCOCC3)ccc2C)CC1 | 2.66%
CC(C)(C)C1CCc2onc(C(=O)NCc3ccc(F)cc3)c2C1 (stereo unspecified) | -14.6%
Cn1c(=O)[nH]c2cc3ccccc3cc21 | -6.26%
N#Cc1ccc(CN2CCN(C(=O)CNC(=O)Cc3cccc4ccccc34)CC2)cc1 | -15.3%
CCCCNC(=O)C[C@H]1C[C@@]2(C(=O)OC)C(=C[C@H](C(C)(C)C)O[C@@H]2C)N(Cc2ccc3c(c2)OCO3)C1=O | -9.67%
C=C(C)CN(CC)c1nc(N)c2c(N)nc3c(c2c1C#N)CC(=O)N3C12CC3CC(CC(C3)C1)C2 | -28.7%
CN(C[C@H](Cc1ccccc1)N(C[C@H](Cc1ccccc1)N(CC1(c2ccccc2)CC1)N=O)N=O)N=O | -8.9%
COc1ccc2ncn(-c3ccccc3)c2c1 | -2.1%
COC(=O)[C@@]1(C)[C@H]2C(=O)N(Cc3ccccc3)C(=O)[C@H]2[C@H]2CN=C(SCc3ccccc3)N21 | -3.46%
CCOc1ccc2c(c1)-c1c(ssc1=S)C(C)(C)N2C(=O)c1ccco1 | -29.3%

SMILES | activity change, negative = cytotoxicity
CCn1c(COc2ccc(Cl)cc2)nnc1SCc1nc2ccccc2[nH]1 | -21.6%
COCCN(C(=O)COC(=O)C12CC3CC(CC(Cl)(C3)C1)C2)c1c(N)n(Cc2ccccc2)c(=O)[nH]c1=O | 5.3% [at 16 µM]
COCCCN(C(=S)NC(=O)C12CC3CC(CC(C3)C1)C2)c1c(N)n(Cc2ccccc2)c(=O)[nH]c1=O | 6.22%
CCOc1ccccc1C(=O)NCC(=O)NNC(=O)CN(C)S(=O)(=O)c1ccc(Cl)cc1 | -8.4%
Cc1cc(C)nc(/N=C(\N)Nc2ccc(CC(=O)OC(C)C)cc2)n1 | -16.5%
CCCC[C@H](CN(N=O)[C@@H](Cc1ccccc1)CN(C)N=O)N(CCc1ccccc1)N=O | -7.7%
CN(C(=O)c1cccc(NC(=O)Cc2cccc(NC(=O)C3CCCN(C(=O)C4CCC4)C3)c2)c1)C1CCC1 (stereo unspecified) | -1.65%
O=C1c2cccnc2C(Nc2ccc(S(=O)(=O)N3CCCCCC3)cc2)N1Cc1ccccc1 (stereo unspecified) | -1.75%
C[C@H]1CN([C@@H](C)CO)C(=O)c2ccccc2-c2ccccc2CO[C@@H]1CN(C)C(=O)CCC(F)(F)F | 1%
C[C@H]1CN([C@@H](C)CO)C(=O)c2ccccc2-c2ccccc2CO[C@H]1CN(C)S(=O)(=O)c1cccc(C#N)c1 | -13.5%
CC(OC(=O)c1ccc(NC(=O)CC#N)cc1)C(=O)NCCC1=CCCCC1 (stereo unspecified) | -9.3%
Cc1nc2ccccc2c2oc(C(=O)NCc3ccc4c(c3)OCO4)cc12 | -2%
Cc1ccc(S(=O)(=O)NCC(=O)OCC(=O)NCc2ccc3c(c2)OCO3)cc1 | 9.32% [at 16 µM]
C[C@@]12C(=O)N(c3cccc(Cl)c3)C(=O)N1[C@H](c1ccc(Cl)cc1)[C@@H]1C(=O)N(C3CCCCC3)C(=O)[C@@H]12 | -18.4%
CCCCCCCn1c(NC(=O)CC)nc2ccccc21 | -26%
COc1ccc(C(O)c2nc3ccccc3n2C)cc1OC (stereo unspecified) | -1.11%
Cc1ccc2cc(C#N)c(NCCNC(=O)C3CCC3)nc2c1C | -0.969%
CC1=NN(C(=O)c2ccccc2)C(O)(c2ccc(Br)cc2)C1 (stereo unspecified) | -5.67%
Cc1ccc(S(=O)(=O)N(C)C[C@@H]2Oc3ccc(NC(=O)Cc4cn(C)c5ccccc45)cc3CC(=O)N([C@H](C)CO)C[C@@H]2C)cc1 | -7.68%
CC(C)CNC(=O)c1ccccc1NC(=O)c1ccccc1N(C)S(=O)(=O)c1ccccc1 | -4.43%
CNC[C@H]1Oc2c(NC(=O)Nc3cccc4ccccc34)cccc2C(=O)N([C@H](C)CO)C[C@H]1C | -11.5%

SMILES | activity change, negative = cytotoxicity
Cc1nc2ccc(NC(=O)c3cc(S(=O)(=O)N(C)c4ccccc4)ccc3Cl)cc2s1 | -9.18%
CC(=O)c1c(C)[nH]c(C(=O)OCC(=O)Nc2ccc(Cl)c(S(=O)(=O)N(C)C)c2)c1C | -12%
CC[C@@]1(C(=O)OC)N[C@H](CN(C)C(=O)Nc2ccc(OC)cc2)[C@@H]2C(=O)N(Cc3ccccc3)C(=O)[C@@H]21 | 1.04%
COc1ccc(CCCC(=O)NCCc2ccccc2)c(C)c1 | 3.67%
COc1ccc(CCNC(=O)COC(=O)c2cccn2C)cc1 | 3.42%
CCOC(=O)c1c(C)[nH]c(C)c1C(=O)COC(=O)[C@@H](NC(=O)c1ccccc1OCC)C(C)C | -7.56%
COc1ccccc1N(C)S(=O)(=O)c1ccc(Cl)c(C(=O)NCC2(N(C)C)CCCCC2)c1 | -3.25%
C[C@H](CO)N1C[C@H](C)[C@@H](CN(C)S(=O)(=O)c2ccc(F)cc2)Oc2ccc(NS(=O)(=O)c3cn(C)cn3)cc2CC1=O | -1.97%
CC(C)(C)N1C(=O)[C@H]2[C@@H](c3ccc(Br)cc3)N3C(=O)N(c4cccc(Cl)c4)C(=O)[C@@]3(C)[C@H]2C1=O | -7%
CC[C@@]12C(=O)N(c3cccc(F)c3)C(=O)N1[C@H](c1ccc(Br)cc1)[C@@H]1C(=O)N(C(C)(C)C)C(=O)[C@@H]12 | -2.79%
Cc1cc(C)c2nc(C(F)(F)F)nc(N3CCN(C(=O)c4ccco4)CC3)c2c1 | -15.5%
CCC(NS(=O)(=O)c1c(C)[nH]c(=O)[nH]c1=O)C12CC3CC(CC(C3)C1)C2 (stereo unspecified) | -0.446%
COC(=O)C1=C(C)N(Cc2ccc(Cl)cc2)C(=S)NC1c1ccc(OC)cc1 (stereo unspecified) | -15.5%
CC1=C(C(=O)OCc2ccc3c(c2)OCO3)C(c2ccc(F)cc2)NC(=O)N1 (stereo unspecified) | -24.2%
CCN(CC)CCN(C(=O)c1cc(Cl)sc1Cl)c1nc2cc3c(cc2s1)OCO3 | -6.58%
CCN(C[C@H]1N[C@@](C)(C(=O)OC)[C@H]2C(=O)N(Cc3ccccc3)C(=O)[C@@H]12)C(=O)Nc1ccc(C)cc1 | 0.443%
COc1ccc(S(=O)(=O)n2ccc(-c3ccc(OCCN(C)c4ccccn4)cc3)n2)cc1 | -11%
S=c1nc[nH]c2c1[nH]c1ccc(Cl)cc12 | 4.8%
